The source of these data is PMC7862700, “An all-to-all approach to the identification of sequence-specific readers for epigenetic DNA modifications on cytosine”.

What all share (test): DAPPL (digital affinity profiling via proximity ligation, sequencing); 10 mM Tris-HCl pH 7.5, 50 mM NaCl, 1 mM DTT, 4% glycerol, room temperature, 30 min; GST-TFs on glutathione beads, 16-mer random dsDNA library, 0.1% formaldehyde crosslink after washing; high values mean tight binding
One experiment concerns the target T1, FLI1 (Homo sapiens, UniProt Q01543 1-452).
T1 sequence: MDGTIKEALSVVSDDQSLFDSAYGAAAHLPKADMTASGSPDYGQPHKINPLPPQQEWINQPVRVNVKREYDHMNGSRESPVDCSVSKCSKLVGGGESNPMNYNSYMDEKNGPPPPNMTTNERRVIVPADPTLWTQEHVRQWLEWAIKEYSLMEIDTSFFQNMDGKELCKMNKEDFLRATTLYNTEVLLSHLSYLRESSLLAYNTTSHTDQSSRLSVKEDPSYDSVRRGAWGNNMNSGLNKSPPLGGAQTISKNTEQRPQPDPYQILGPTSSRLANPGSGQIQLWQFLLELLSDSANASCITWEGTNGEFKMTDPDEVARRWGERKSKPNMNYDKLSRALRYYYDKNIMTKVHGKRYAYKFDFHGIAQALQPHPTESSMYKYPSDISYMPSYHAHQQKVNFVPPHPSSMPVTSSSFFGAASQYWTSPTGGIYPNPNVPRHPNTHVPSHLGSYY
Conditions: protein: recombinant; tags: N-terminal GST; dsDNA, one strand shown. Put shortly: (§1)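 Sequencing on an Illumina NextSeq500 followed washing, crosslinking with 0.1% formaldehyde, proximity ligation (BsaI/T4 ligase, 1 h, 37 °C) and PCR amplification of pools that had been incubated for 30 min at room temperature with 200 nmole of a random double-stranded 16-mer DNA library in Tris/NaCl/DTT/glycerol buffer. Each pool held DNA-barcoded human transcription factors, expressed in yeast as GST fusions and captured on glutathione beads, plus a tag-only sample. Binding signal is a hexamer's read frequency for a factor divided by its frequency in the tag-only sample.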

The target of the next experiment is T2, ELK1 (Homo sapiens, UniProt P19419 1-428).
T2 sequence: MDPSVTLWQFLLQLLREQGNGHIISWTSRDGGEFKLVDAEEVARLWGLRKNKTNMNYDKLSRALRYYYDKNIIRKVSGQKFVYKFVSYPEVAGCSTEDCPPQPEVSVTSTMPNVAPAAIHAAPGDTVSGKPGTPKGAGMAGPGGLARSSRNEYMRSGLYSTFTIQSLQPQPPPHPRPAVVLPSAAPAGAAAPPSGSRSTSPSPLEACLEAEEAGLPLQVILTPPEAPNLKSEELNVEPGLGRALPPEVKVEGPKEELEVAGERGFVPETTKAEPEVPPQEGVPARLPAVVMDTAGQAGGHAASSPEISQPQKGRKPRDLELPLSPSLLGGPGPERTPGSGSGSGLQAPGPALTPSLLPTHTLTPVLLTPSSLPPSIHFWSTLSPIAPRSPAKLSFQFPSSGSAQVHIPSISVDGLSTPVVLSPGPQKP
Conditions: protein: recombinant; tags: N-terminal GST; dsDNA, one strand shown. Put shortly:
as §1

The target in a further experiment is T3, GABPA (Homo sapiens, UniProt Q06546 1-454).
T3 sequence: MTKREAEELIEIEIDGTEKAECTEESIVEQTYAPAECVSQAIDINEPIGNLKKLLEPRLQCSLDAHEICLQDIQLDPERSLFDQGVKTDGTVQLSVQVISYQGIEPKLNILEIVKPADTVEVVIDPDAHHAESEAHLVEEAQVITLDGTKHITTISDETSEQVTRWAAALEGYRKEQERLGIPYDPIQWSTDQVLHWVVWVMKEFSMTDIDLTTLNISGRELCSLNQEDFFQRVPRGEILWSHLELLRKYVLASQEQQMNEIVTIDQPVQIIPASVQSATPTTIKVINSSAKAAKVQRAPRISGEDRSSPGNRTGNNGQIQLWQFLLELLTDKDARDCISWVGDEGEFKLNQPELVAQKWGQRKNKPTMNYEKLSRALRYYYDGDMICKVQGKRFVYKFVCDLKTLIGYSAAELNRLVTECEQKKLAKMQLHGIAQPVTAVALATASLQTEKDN
Particulars: protein: recombinant; tags: N-terminal GST; dsDNA, one strand shown. Summed up:
as §1

The target in a further experiment is T4, ERG (Homo sapiens, UniProt P11308 1-479).
T4 sequence: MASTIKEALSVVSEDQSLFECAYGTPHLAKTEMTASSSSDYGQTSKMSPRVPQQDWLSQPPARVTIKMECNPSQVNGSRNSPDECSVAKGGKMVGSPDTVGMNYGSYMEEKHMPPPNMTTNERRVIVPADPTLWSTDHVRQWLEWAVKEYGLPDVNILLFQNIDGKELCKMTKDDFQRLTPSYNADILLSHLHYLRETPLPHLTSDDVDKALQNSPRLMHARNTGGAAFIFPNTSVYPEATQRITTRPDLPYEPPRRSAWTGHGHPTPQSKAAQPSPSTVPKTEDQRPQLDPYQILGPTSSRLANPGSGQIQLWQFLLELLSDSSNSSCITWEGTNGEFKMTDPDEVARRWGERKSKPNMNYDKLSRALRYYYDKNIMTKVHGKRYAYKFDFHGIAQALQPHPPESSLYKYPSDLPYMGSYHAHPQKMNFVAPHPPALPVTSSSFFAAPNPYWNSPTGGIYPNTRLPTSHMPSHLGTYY
Particulars: protein: recombinant; tags: N-terminal GST; dsDNA, one strand shown. Put shortly:
as §1

A further experiment addresses ELF1 (Homo sapiens, UniProt P32519 1-619). Particulars: protein: recombinant; tags: N-terminal GST; dsDNA, one strand shown. Put shortly: as §1
The target of another experiment is T5, EHF (Homo sapiens, UniProt Q9NZC4 1-300).
T5 sequence: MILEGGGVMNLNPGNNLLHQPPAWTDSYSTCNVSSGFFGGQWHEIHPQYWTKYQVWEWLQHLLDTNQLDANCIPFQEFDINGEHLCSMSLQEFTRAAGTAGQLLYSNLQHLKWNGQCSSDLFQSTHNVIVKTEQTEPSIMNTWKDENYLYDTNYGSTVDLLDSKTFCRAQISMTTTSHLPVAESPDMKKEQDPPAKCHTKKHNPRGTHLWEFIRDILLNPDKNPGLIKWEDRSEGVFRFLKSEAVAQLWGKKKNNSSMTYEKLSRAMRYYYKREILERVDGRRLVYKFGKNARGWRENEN
Conditions: protein: recombinant; tags: N-terminal GST; dsDNA, one strand shown. Summed up:
as §1

In another experiment the target is SPI1 (Homo sapiens, UniProt P17947 1-270). Particulars: protein: recombinant; tags: N-terminal GST; dsDNA, one strand shown. Put shortly: as §1
The target in the next experiment is SPIB (Homo sapiens, UniProt Q01892 1-262). Particulars: protein: recombinant; tags: N-terminal GST; dsDNA, one strand shown. Summed up: as §1
Chain of SPIB (Q01892 whole entry): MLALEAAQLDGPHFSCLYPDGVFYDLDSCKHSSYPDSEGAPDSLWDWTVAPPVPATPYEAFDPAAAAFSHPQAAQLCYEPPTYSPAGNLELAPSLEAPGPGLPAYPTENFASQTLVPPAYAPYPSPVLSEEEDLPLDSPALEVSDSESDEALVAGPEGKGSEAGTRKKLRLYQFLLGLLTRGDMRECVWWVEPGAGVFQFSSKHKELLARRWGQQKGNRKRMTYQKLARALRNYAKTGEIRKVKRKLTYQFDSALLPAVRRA
A further experiment concerns the target T6, ELK3 (Homo sapiens, UniProt P41970 1-407).
T6 sequence: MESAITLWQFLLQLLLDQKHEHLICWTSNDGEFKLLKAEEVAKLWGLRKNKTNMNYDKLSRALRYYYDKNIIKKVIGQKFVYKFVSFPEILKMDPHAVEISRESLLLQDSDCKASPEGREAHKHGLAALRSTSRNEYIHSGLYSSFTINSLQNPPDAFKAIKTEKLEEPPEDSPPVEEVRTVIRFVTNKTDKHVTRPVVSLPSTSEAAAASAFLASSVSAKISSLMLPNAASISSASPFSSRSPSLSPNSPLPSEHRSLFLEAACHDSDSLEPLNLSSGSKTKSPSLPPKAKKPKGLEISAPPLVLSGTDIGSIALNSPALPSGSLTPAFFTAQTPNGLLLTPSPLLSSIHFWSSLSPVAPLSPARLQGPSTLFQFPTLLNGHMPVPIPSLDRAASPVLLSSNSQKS
Particulars: protein: recombinant; tags: N-terminal GST; dsDNA, one strand shown. Put shortly: as §1

Another experiment deals with T7, FEV (Homo sapiens, UniProt Q99581 1-238).
T7 sequence: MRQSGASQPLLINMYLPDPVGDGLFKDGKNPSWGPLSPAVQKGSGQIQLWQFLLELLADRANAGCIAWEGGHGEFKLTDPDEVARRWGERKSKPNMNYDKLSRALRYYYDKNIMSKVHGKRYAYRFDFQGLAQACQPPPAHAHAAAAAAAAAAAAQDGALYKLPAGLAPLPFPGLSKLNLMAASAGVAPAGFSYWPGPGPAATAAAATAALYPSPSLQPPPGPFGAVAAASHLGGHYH
Conditions: protein: recombinant; tags: N-terminal GST; dsDNA, one strand shown. Put shortly:
as §1

The next experiment addresses ETV5 (Homo sapiens, UniProt P41161 1-510). Conditions: protein: recombinant; tags: N-terminal GST; dsDNA, one strand shown. Put shortly:
as §1

The target in a further experiment is HSF1 (Homo sapiens, UniProt Q00613 1-529). Particulars: protein: recombinant; tags: N-terminal GST; chain copies: 3; dsDNA, one strand shown. Summed up: as §1
Chain of HSF1 (Q00613 whole entry): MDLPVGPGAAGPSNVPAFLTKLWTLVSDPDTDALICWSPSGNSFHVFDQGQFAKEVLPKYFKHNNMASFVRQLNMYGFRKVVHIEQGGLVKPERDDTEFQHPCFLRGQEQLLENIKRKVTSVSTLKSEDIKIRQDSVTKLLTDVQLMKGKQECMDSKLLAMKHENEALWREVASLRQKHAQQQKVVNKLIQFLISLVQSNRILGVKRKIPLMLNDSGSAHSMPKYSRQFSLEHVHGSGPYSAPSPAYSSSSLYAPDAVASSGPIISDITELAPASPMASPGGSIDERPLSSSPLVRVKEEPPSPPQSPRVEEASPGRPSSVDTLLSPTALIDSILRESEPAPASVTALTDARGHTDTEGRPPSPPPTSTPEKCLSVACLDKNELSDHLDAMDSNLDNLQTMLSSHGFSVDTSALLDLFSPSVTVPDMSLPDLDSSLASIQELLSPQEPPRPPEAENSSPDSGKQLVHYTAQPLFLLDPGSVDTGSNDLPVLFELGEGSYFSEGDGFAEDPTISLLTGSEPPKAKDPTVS
The target in another experiment is T8, SPIC (Homo sapiens, UniProt Q8N5J4 1-248).
T8 sequence: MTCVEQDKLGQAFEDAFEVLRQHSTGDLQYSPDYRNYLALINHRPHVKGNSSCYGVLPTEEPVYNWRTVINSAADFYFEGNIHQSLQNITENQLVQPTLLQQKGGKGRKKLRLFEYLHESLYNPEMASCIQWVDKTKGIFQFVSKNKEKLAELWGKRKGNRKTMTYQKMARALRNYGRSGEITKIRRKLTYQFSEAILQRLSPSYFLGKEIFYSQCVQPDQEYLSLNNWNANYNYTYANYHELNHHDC
Conditions: protein: recombinant; tags: N-terminal GST; dsDNA, one strand shown. Summed up:
as §1

In the next experiment the target is ELF4 (Homo sapiens, UniProt Q99607 1-663). Particulars: protein: recombinant; tags: N-terminal GST; dsDNA, one strand shown. Put shortly:
as §1

The target of the next experiment is T9, ELK4 (Homo sapiens, UniProt P28324-2 1-405).
T9 sequence: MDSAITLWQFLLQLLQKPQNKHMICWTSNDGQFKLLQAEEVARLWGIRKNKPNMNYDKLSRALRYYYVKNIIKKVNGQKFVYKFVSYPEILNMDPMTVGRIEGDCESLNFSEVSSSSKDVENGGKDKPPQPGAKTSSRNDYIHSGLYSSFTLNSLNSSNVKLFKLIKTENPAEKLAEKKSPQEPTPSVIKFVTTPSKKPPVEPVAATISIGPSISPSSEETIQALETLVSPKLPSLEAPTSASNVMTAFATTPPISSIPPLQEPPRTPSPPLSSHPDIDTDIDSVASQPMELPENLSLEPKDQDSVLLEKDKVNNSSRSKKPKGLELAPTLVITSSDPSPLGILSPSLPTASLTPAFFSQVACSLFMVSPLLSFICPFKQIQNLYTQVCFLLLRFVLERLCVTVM
Particulars: protein: recombinant; tags: N-terminal GST; dsDNA, one strand shown. Put shortly: as §1

Another experiment has as its target T10, ETV2 (Homo sapiens, UniProt O00321 1-342).
T10 sequence: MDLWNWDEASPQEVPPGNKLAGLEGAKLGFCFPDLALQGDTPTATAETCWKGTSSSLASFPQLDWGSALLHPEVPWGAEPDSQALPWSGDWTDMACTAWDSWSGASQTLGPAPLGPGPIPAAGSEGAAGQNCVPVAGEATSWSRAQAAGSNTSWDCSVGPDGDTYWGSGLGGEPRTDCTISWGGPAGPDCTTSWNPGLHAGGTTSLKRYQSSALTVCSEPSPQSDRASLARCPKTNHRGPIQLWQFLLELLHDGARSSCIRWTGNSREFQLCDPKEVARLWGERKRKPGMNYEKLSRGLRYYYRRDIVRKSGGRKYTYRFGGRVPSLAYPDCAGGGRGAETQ
Particulars: protein: recombinant; tags: N-terminal GST; dsDNA, one strand shown. Summed up:
as §1

The target of the next experiment is T11, ELF3 (Homo sapiens, UniProt P78545 1-371).
T11 sequence: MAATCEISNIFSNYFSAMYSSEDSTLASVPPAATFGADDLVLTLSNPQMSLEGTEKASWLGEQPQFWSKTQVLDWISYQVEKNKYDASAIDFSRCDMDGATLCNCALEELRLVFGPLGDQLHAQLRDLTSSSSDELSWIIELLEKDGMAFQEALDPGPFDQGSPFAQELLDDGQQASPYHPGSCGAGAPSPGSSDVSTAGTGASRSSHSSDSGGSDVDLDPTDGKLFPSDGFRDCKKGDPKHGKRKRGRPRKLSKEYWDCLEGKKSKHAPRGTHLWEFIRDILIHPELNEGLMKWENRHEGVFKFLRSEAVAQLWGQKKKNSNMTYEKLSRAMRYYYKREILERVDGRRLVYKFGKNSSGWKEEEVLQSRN
Conditions: protein: recombinant; tags: N-terminal GST; dsDNA, one strand shown. Put shortly: as §1

The target in a further experiment is ETV1 (Homo sapiens, UniProt P50549 1-477). Conditions: protein: recombinant; tags: N-terminal GST; dsDNA, one strand shown. Put shortly:
as §1

Chain of ELF4 (Q99607 whole entry): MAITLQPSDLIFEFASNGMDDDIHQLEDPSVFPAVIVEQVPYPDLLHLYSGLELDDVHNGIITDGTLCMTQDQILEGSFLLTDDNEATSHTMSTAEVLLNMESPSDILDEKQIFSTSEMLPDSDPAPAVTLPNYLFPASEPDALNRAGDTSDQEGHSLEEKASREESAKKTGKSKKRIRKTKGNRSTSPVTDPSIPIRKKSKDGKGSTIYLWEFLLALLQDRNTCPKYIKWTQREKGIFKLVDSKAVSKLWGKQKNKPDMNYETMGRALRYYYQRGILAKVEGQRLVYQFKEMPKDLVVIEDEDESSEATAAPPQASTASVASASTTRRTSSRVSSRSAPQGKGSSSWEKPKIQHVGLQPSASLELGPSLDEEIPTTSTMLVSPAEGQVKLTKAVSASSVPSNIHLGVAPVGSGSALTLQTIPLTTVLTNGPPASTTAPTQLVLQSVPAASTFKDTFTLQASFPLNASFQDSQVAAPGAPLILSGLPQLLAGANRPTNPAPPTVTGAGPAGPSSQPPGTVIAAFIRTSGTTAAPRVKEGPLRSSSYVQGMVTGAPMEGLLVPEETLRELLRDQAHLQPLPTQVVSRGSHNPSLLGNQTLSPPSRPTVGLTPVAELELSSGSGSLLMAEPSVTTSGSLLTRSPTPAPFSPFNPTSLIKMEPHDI
Chain of ELF1 (P32519 whole entry): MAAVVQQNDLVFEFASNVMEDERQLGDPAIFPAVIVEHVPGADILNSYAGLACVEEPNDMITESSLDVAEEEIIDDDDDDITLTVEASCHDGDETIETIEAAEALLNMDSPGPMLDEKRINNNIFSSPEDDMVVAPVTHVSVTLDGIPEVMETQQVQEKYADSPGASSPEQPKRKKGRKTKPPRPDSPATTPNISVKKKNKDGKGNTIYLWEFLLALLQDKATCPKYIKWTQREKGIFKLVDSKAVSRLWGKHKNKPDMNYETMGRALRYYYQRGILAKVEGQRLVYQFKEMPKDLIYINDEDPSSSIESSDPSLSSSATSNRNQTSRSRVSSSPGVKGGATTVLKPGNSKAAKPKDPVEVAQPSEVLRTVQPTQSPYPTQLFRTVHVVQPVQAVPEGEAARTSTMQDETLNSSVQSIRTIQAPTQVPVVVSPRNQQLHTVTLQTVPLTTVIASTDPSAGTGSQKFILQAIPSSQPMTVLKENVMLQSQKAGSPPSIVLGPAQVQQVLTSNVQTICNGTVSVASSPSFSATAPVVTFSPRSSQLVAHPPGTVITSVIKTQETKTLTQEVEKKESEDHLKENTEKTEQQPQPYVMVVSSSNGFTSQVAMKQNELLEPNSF
Chain of ETV1 (P50549 whole entry): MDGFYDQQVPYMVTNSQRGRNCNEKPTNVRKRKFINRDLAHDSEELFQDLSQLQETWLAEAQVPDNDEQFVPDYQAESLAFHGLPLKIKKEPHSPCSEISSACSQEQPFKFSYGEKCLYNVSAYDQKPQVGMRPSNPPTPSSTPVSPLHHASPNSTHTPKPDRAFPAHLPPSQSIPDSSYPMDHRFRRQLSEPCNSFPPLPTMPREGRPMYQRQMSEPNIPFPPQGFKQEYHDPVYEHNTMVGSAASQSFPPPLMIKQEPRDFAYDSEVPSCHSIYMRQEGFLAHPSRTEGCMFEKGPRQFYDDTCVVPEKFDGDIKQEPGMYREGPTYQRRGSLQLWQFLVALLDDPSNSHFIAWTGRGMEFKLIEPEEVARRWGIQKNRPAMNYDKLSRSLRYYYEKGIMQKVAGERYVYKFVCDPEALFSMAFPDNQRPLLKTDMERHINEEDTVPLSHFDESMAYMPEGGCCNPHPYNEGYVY
Chain of ETV5 (P41161 whole entry): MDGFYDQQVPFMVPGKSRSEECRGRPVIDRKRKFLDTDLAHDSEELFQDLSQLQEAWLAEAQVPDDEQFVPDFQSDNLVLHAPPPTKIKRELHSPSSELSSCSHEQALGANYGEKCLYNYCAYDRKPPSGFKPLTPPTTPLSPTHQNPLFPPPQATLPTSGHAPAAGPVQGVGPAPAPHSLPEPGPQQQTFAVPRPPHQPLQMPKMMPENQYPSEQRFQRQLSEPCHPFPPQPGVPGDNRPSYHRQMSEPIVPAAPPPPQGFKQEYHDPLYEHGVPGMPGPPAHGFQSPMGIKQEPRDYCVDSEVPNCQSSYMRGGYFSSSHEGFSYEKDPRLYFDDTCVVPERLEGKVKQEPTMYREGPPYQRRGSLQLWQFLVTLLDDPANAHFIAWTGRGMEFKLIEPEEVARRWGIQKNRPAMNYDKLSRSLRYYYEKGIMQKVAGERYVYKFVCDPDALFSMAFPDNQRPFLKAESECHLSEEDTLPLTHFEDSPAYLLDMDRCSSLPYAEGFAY

Consider GCACTC, for which the binding signal in the experiment with FLI1 is 1.29 fold enrichment (6-mer frequency, TF over GST control); with ELK1 it was 1.5 fold enrichment (6-mer frequency, TF over GST control); with GABPA it was 1.32 fold enrichment (6-mer frequency, TF over GST control); in the experiment with ERG it was 1.31 fold enrichment (6-mer frequency, TF over GST control); with ELF1, 1.33 fold enrichment (6-mer frequency, TF over GST control); with EHF, 1.37 fold enrichment (6-mer frequency, TF over GST control). The binding signal in the experiment with SPI1 is 1.35 fold enrichment (6-mer frequency, TF over GST control); with SPIB, 1.35 fold enrichment (6-mer frequency, TF over GST control); with ELK3, 1.28 fold enrichment (6-mer frequency, TF over GST control); with FEV, 1.31 fold enrichment (6-mer frequency, TF over GST control); with ETV5, 1.38 fold enrichment (6-mer frequency, TF over GST control); in the experiment with HSF1, 1.06 fold enrichment (6-mer frequency, TF over GST control). In addition, the binding signal in the experiment with SPIC was 1.25 fold enrichment (6-mer frequency, TF over GST control); in the experiment with ELF4, 1.31 fold enrichment (6-mer frequency, TF over GST control); with ELK4 it was 1.33 fold enrichment (6-mer frequency, TF over GST control); with ETV2 it was 1.36 fold enrichment (6-mer frequency, TF over GST control); with ELF3 it was 1.41 fold enrichment (6-mer frequency, TF over GST control); with ETV1, 1.33 fold enrichment (6-mer frequency, TF over GST control).
